These results are taken from PubChem BioAssay (EPA / NIEHS).

Calls of active or inactive are those of the source. The calls were made as follows: active = hit-call score of the fitted dose curve at least 0.9, where 1 is the maximum; inactive = score below 0.9.

Holding throughout (conditions): mRNA level, 48 h; actives raise or lower the signal
Read-out in assay [1]: Insulin Like Growth Factor 1 (IGF1), IGF1 (gene 3479)
Nature of the assay: LTEA_HepaRG_IGF1: Life Technologies and Expression Analysis (LTEA) Assay for Insulin Like Growth Factor 1 (IGF1) using HepaRG (AID 2283506). Summed up:
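Differentiated HepaRG cells in serum-free induction medium, exposed 48 h in duplicate to 8 half-log concentrations up to 100 uM in 0.5% DMSO. IGF1 mRNA by Fluidigm qRT-PCR, normalised to ACTB, GAPDH and POLR2A.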

Read-out in assay [2]: Intercellular Adhesion Molecule 1 (ICAM1), ICAM1 (gene 3383)
Kind of assay: LTEA_HepaRG_ICAM1: Life Technologies and Expression Analysis (LTEA) Assay for Intercellular Adhesion Molecule 1 (ICAM1) using HepaRG (AID 2283507). Summed up: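 Differentiated human HepaRG cells in serum-free induction medium exposed 48 h in duplicate to 8 half-log concentrations (top 100 uM, 0.5% DMSO). ICAM1 mRNA quantified by TaqMan qRT-PCR, normalized to ACTB, GAPDH and POLR2A; bidirectional fitting versus DMSO.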

Read-out in assay [3]: Insulin-like growth factor-binding protein 1 (IGFBP1), IGFBP1 (gene 3484)
Kind of assay: LTEA_HepaRG_IGFBP1: Life Technologies and Expression Analysis (LTEA) Assay for Insulin-like growth factor-binding protein 1 (IGFBP1) using HepaRG (AID 2283508). Summed up: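 HepaRG cells, plated 48 h then switched to serum-free induction medium, exposed in duplicate for 48 h to 8-point half-log series from 100 uM in 0.5% DMSO. mRNA measured by qRT-PCR, normalized to ACTB/GAPDH/POLR2A; bidirectional fit versus DMSO.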

Read-out in assay [4]: Interleukin 6 (IL6), IL6 (gene 3569)
Kind of assay: LTEA_HepaRG_IL6: Life Technologies and Expression Analysis (LTEA) Assay for Interleukin 6 (IL6) using HepaRG (AID 2283509). Summed up:
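HepaRG cells exposed in duplicate for 48 h to eight half-log concentrations, top 100 uM, in 0.5% DMSO serum-free induction medium. mRNA measured by qRT-PCR, normalized to ACTB, GAPDH and POLR2A. Bidirectional fit versus DMSO.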

Read-out in assay [5]: Interleukin 6 Receptor (IL6R), IL6R (gene 3570)
Kind of assay: LTEA_HepaRG_IL6R: Life Technologies and Expression Analysis (LTEA) Assay for Interleukin 6 Receptor (IL6R) using HepaRG (AID 2283510). Summed up:
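Differentiated HepaRG cells, plated 48 h, then exposed in duplicate for 48 h in serum-free induction medium to 8 half-log concentrations (top 100 uM, 0.5% DMSO). IL6R mRNA measured by TaqMan qRT-PCR, normalized to ACTB/GAPDH/POLR2A; bidirectional fit vs DMSO.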

Read-out in assay [6]: Potassium channel subfamily K member 1 (KCNK1), KCNK1 (gene 3775)
Nature of the assay: LTEA_HepaRG_KCNK1: Life Technologies and Expression Analysis (LTEA) Assay for Potassium channel subfamily K member 1 (KCNK1) using HepaRG (AID 2283511). In outline:
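Differentiated HepaRG cells, 48 h exposure in serum-free induction medium with 0.5% DMSO; 8 concentrations, half-log from 100 uM, duplicate. KCNK1 mRNA by qRT-PCR, normalized to ACTB, GAPDH, POLR2A; bidirectional fit vs DMSO.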

Read-out in assay [7]: JUN Transcription Factor, JUN (gene 3725)
Kind of assay: LTEA_HepaRG_JUN: Life Technologies and Expression Analysis (LTEA) Assay for JUN Transcription Factor using HepaRG (AID 2283513). In outline: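 HepaRG cells, 48 h post-plating, exposed 48 h in serum-free induction medium to 8-point half-log series (top 100 uM, 0.5% DMSO), duplicate; mRNA by qRT-PCR (TaqMan, Fluidigm), normalized to ACTB/GAPDH/POLR2A; bidirectional fit vs DMSO.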

Read-out in assay [8]: Lipase C (LIPC), LIPC (gene 3990)
Kind of assay: LTEA_HepaRG_LIPC: Life Technologies and Expression Analysis (LTEA) Assay for Lipase C (LIPC) using HepaRG (AID 2283514). Summed up: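 HepaRG cells, 48 h after plating, treated in duplicate for 48 h in serum-free induction medium over 8 half-log concentrations from 100 uM, 0.5% DMSO. LIPC mRNA by TaqMan qRT-PCR normalized to ACTB/GAPDH/POLR2A; bidirectional fit versus DMSO.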

Read-out in assay [9]: Lipoprotein lipase (LPL), LPL (gene 4023)
Nature of the assay: LTEA_HepaRG_LPL: Life Technologies and Expression Analysis (LTEA) Assay for Lipoprotein lipase (LPL) using HepaRG (AID 2283515). In outline: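 Differentiated HepaRG cells, plated 48 h, then exposed 48 h in serum-free induction medium to 8 concentrations (top 100 uM, half-log steps) in 0.5% DMSO, duplicate. LPL mRNA measured by qRT-PCR, normalized to ACTB, GAPDH and POLR2A.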

Read-out in assay [10]: MicroRNA 122 (MIR122), gene 406906
Kind of assay: LTEA_HepaRG_MIR122: Life Technologies and Expression Analysis (LTEA) Assay for MicroRNA 122 (MIR122) using HepaRG (AID 2283516). Also: the transcript read is the microRNA miR-122. Summed up: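 Differentiated human HepaRG cells in serum-free induction medium exposed 48 h to 8 half-log concentrations from 100 uM in 0.5% DMSO, duplicate. MIR122 quantified by Fluidigm TaqMan qRT-PCR, normalised to ACTB, GAPDH, POLR2A; fold change fitted bidirectionally versus DMSO.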

Read-out in assay [11]: matrix metalloproteinase-10 (MMP10), MMP10 (gene 4319)
Nature of the assay: LTEA_HepaRG_MMP10: Life Technologies and Expression Analysis (LTEA) Assay for matrix metalloproteinase-10 (MMP10) using HepaRG (AID 2283517). Summed up:
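Differentiated HepaRG cells in serum-free induction medium exposed 48 h in duplicate to 8-point half-log series up to 100 uM in 0.5% DMSO. mRNA quantified by qRT-PCR, normalised to ACTB, GAPDH, POLR2A; bidirectional fit versus DMSO.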

Read-out in a further assay: MYC, MYC (gene 4609)
Nature of the assay: LTEA_HepaRG_MYC: Life Technologies and Expression Analysis (LTEA) Assay for MYC using HepaRG (AID 2283518). Summed up:
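Differentiated HepaRG cells exposed 48 h in serum-free induction medium to 8 concentrations (top 100 uM, half-log steps; 0.5% DMSO), duplicate. MYC mRNA measured by Fluidigm qRT-PCR, normalized to ACTB, GAPDH, POLR2A; bidirectional fit versus DMSO.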

Read-out in assay [12]: Paternally Expressed 10 (PEG10), PEG10 (gene 23089)
Kind of assay: LTEA_HepaRG_PEG10: Life Technologies and Expression Analysis (LTEA) Assay for Paternally Expressed 10 (PEG10) using HepaRG (AID 2283520). Summed up: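 Differentiated HepaRG cells exposed 48 h in serum-free induction medium to eight half-log concentrations topping at 100 uM, 0.5% DMSO, in duplicate. PEG10 mRNA quantified by TaqMan qRT-PCR, normalized to ACTB, GAPDH and POLR2A; bidirectional fit versus DMSO.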

Read-out in assay [13]: Nuclear factor NF-kappa-B p105 subunit (Homo sapiens) (UniProt P19838)
Kind of assay: LTEA_HepaRG_NFKB1: Life Technologies and Expression Analysis (LTEA) Assay for Nuclear Factor Kappa B Subunit 1 (NFKB1) using HepaRG (AID 2283521).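 As to outcome: TaqMan qRT-PCR transcript normalised to ACTB GAPDH and POLR2A housekeeping genes.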 In outline:
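NFKB1 transcript was measured by TaqMan qRT-PCR on Fluidigm arrays, normalised to three housekeeping genes and fitted in both directions against 0.5% DMSO. HepaRG cells were dosed in duplicate for 48 h in serum-free induction medium, eight half-log steps from 100 uM.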

Read-out in assay [14]: Protein phosphatase 2A (PPP2R4), PTPA (gene 5524)
Nature of the assay: LTEA_HepaRG_PPP2R4: Life Technologies and Expression Analysis (LTEA) Assay for Protein phosphatase 2A (PPP2R4) using HepaRG (AID 2283522). In outline: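 Differentiated human HepaRG cells in serum-free induction medium were exposed 48 h to 8 concentrations (top 100 µM, half-log steps, duplicate) in 0.5% DMSO. PPP2R4 mRNA was measured by TaqMan qRT-PCR, normalised to ACTB, GAPDH and POLR2A, and fitted bidirectionally versus DMSO.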

Read-out in assay [15]: Phosphatase and tensin (PTEN), PTEN (gene 5728)
Kind of assay: LTEA_HepaRG_PTEN: Life Technologies and Expression Analysis (LTEA) Assay for Phosphatase and tensin (PTEN) using HepaRG (AID 2283523). In outline: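 HepaRG cells, 48 h after plating, exposed in duplicate for 48 h in serum-free induction medium to 8 half-log concentrations up to 100 uM (0.5% DMSO). PTEN mRNA by qRT-PCR, normalized to ACTB, GAPDH, POLR2A; bidirectional fit versus DMSO.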

Read-out in assay [16]: solute carrier (SLC22A1), SLC22A1 (gene 6580)
Nature of the assay: LTEA_HepaRG_SLC22A1: Life Technologies and Expression Analysis (LTEA) Assay for solute carrier (SLC22A1) using HepaRG (AID 2283524). In outline: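 Differentiated human HepaRG cells in serum-free induction medium, exposed 48 h in duplicate to 8-point half-log series from 100 µM top in 0.5% DMSO. SLC22A1 mRNA by TaqMan qRT-PCR normalized to ACTB, GAPDH, POLR2A; bidirectional fit versus DMSO.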

Read-out in assay [17]: Pyruvate Dehydrogenase Kinase 4 (PDK4), PDK4 (gene 5166)
Kind of assay: LTEA_HepaRG_PDK4: Life Technologies and Expression Analysis (LTEA) Assay for Pyruvate Dehydrogenase Kinase 4 (PDK4) using HepaRG (AID 2283525). In outline: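 HepaRG cells plated 48 h, then switched to serum-free induction medium and exposed in duplicate for 48 h to 8 half-log concentrations from 100 uM in 0.5% DMSO. PDK4 mRNA measured by qRT-PCR, normalized to ACTB, GAPDH and POLR2A; bidirectional fit versus DMSO.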

Read-out in assay [18]: Keratin 19 (KRT19), KRT19 (gene 3880)
Kind of assay: LTEA_HepaRG_KRT19: Life Technologies and Expression Analysis (LTEA) Assay for Keratin 19 (KRT19) using HepaRG (AID 2283512). In outline: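 Differentiated HepaRG cells in serum-free induction medium, exposed 48 h in duplicate to 8 half-log concentrations up to 100 uM in 0.5% DMSO. KRT19 mRNA by qRT-PCR, normalized to ACTB, GAPDH, POLR2A; bidirectional fit vs DMSO.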

Sequence of Nuclear factor NF-kappa-B p105 subunit (Homo sapiens) (P19838 whole entry, looked up): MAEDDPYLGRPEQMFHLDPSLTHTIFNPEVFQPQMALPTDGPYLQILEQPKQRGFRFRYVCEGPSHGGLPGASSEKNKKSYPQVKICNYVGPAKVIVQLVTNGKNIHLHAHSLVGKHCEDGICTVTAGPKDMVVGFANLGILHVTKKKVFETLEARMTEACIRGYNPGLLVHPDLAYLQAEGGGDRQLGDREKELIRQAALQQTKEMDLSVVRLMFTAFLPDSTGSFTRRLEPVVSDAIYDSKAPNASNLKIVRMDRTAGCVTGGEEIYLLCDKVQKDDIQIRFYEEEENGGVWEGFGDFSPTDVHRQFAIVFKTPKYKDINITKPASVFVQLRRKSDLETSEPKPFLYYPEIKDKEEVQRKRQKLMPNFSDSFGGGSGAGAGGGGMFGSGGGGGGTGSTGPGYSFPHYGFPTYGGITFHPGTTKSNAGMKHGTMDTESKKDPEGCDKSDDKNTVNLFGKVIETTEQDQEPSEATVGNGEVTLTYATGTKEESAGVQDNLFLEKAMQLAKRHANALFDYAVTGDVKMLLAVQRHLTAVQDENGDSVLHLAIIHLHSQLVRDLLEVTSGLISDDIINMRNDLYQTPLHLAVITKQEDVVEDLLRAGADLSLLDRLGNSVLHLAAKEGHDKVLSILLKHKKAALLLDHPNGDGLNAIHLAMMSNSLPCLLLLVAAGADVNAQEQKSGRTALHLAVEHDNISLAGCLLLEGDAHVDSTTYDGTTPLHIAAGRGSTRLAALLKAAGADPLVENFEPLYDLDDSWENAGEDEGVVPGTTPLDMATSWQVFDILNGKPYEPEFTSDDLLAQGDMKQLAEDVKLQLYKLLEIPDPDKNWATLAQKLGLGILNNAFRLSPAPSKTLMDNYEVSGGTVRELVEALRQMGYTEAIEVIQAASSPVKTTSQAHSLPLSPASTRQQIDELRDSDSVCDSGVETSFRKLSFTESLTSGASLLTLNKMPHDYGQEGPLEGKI

In the case of `CN1C(=O)N(c2ccccc2Br)Cc2cnc(Nc3ccc4c(c3)OCC(CO)O4)nc21` (stereo not drawn), the AC50 in [1] is 32.7 µM (active); in [3] it was 62.3 µM (active); in [4] it was 11.6 µM (active); in assay [7], 12.1 µM (active); in [8], 71.8 µM (active); in [9] it was 31.8 µM (active). Further, the concentration at half-maximal activity (AC50) in assay [10] was 63.2 µM (active); in [13], 19.5 µM (active); in assay [16] it was 35.2 µM (active); in assay [17] it was 50 µM (active). The outcome is “inactive” in assay [2]; “inactive” in [5]; “inactive” in assay [6]; “inactive” in [11]; “inactive” with MYC, MYC (gene 4609); “inactive” in assay [12]. In addition, the compound was called inactive in assay [14] and in [15].
On to `Oc1ccccc1`, for which the call in assay [1], in [2], in [3], in assay [4], in [5] and in assay [6] was inactive. Further, the outcome in [18], in [7], in assay [8], in assay [9], in [10] and in assay [11] was inactive. Further, the compound was classed as inactive in [12], in [14], in assay [15], in assay [16] and in [17].
`CC(O)CC(C)(C)O` (stereo not drawn): the result in assay [2], in assay [3], in assay [4], in [5], in [6] and in assay [18] was inactive. Moreover, the outcome in assay [7] is “inactive”; in [8], “inactive”; in assay [9], “inactive”; in assay [10], “inactive”; in assay [11], “inactive”; in the assay with MYC, MYC (gene 4609) it was “inactive”. Besides, the outcome in assay [12], in assay [13], in assay [14], in assay [15], in [16] and in assay [17] was inactive.

For orientation: AC50 means the concentration giving half of the maximal activity seen.
